# Assay results: PubChem BioAssay AID720561 (Broad Institute, 2013)
# Entries with a potency or affinity are not part of this list. Calls of active or inactive are those of the source. How the calls were made is not given here.
# Assay: HIF luciferase reporter inhibitors, dose response, ARNT-TACC3 inhibitor project, cell-based, dry powder samples, luminescence, 2158-07 (AID 720561)
row,Structure (SMILES),outcome
1,FC(F)(F)c1cc(-c2nn[nH]n2)cc(C(F)(F)F)c1,inactive
2,O=C(CSc1ccc(-c2ccccn2)nn1)Nc1ccccc1,inactive
3,O=C(CSc1ccc(-c2ccccn2)nn1)NC1CCCCC1,inactive
4,C=CC1=C(C(=O)O)N2C(=O)[C@@H](NC(=O)/C(=N\O)c3csc(N)n3)[C@H]2SC1 (stereo in doubt),inactive
5,Cc1ccc(C(=O)Nc2nc(-c3ccccn3)cs2)cc1S(=O)(=O)N1CCOCC1,inactive
6,Cc1c(C(=O)N(C)C)sc2nc(-c3ccccn3)[nH]c(=O)c12,inactive
7,O=C(CSc1ccc(-c2ccccn2)nn1)N1CCCC1,inactive
8,CC1CCN(S(=O)(=O)c2ccc(C(=O)Nc3nnc(-c4ccno4)o3)cc2)CC1,inactive
9,CC1CCN(S(=O)(=O)c2ccc(C(=O)Nc3nnc(-c4ccccn4)o3)cc2)CC1,inactive
